rTrxR1 inhibitor: inhibitors of rat thioredoxin reductase 1; recombinant rTrxR1, NADPH fluorescence consumption, selenite substrate; O89049; AID 588453; Potency, µM (titrated, usually from 114 µM), usual class: inhibitors; hit rate 1% among 390,000; note: nearly all actives have a fitted effect of over 65% in size
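Rat TrxR1 (90 nM in the dispensed reagent) was pre-reduced with 400 uM NADPH for 5 min at room temperature, then incubated with compound for 15 min. After 400 uM selenite was added, NADPH fluorescence (Ex 340/Em 450 nm) was followed for 8 min.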
TrxR1 substrate: substrates of rat thioredoxin reductase 1; purified TrxR1 substrate turnover, NADPH consumption readout; hit rate 0.01% among 390,000; Potency, µM (top dose mostly 114 µM); note: nearly all actives have a fitted effect of over 50% in size
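Rat TrxR1, dispensed at 90 nM, was prereduced with 400 uM NADPH (final) for 5 min at ~22 deg C, then incubated with compound 15 min before 400 uM selenite. A first-read NADPH fluorescence drop versus no-compound background flagged substrates.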
VDR inh: inhibitors of human vitamin D receptor; VDR-SRC2-3 peptide fluorescence polarization, 2 h; P11473; hit rate 0.93% among 400,000; Potency, µM, hits mostly inhibitors; AID 504847
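Fluorescence polarization assay measuring small-molecule disruption of VDR binding to the coregulator peptide SRC2-3. Compounds were pin-transferred (23 nl) into the reagent mix and incubated 2 h at room temperature before reading.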
Sfp PPTase inh: inhibitors of Bacillus subtilis Sfp phosphopantetheinyl transferase. Q9F4F7. Potency, µM, most hits filed as inhibitors. Biochemical Sfp PPTase activity, qHTS. hit rate 3.5% among 310,000;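 note: the enzyme is Sfp with the accession as filed and its product quenches rhodamine fluorescence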
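Fluorescence-quenching assay with 15 nM Sfp, 5 uM rhodamine-CoA and 12.5 uM BHQ-2-labelled ybbR peptide in pH 7.6 Hepes/MgCl2 buffer. Enzyme was pre-incubated with compound for 15 min at room temperature. Rate was taken from the 30-min fluorescence change (525/598 nm).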
PLK1 PBD inh: inhibitors of human PLK1 polo-box domain binding; P53350; Plk1 PBD binding of FITC phosphopeptide, fluorescence polarization; Potency, µM, hits mostly inhibitors; hit rate 2.8% among 360,000; AID 720504; note: series mostly up to about 57 µM; nearly all actives have a fitted effect of over 65% in size
Target sequence (P53350 whole entry, looked up, the tested form may be a part): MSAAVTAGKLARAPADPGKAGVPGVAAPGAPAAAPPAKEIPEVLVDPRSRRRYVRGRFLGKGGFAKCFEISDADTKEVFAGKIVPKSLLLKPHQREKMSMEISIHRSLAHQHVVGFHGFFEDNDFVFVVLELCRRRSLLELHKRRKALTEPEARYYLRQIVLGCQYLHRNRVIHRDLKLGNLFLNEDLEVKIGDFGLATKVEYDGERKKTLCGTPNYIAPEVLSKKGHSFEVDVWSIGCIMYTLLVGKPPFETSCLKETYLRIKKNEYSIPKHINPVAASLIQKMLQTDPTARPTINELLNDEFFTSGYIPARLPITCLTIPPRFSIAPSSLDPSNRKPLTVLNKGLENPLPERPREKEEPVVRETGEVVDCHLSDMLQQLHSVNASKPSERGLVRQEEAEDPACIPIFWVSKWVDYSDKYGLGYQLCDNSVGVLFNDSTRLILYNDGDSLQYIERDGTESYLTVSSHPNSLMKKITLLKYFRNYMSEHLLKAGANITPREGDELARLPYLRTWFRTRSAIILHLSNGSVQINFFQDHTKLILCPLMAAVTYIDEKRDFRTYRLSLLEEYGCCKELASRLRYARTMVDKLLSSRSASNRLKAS
mIDH1 inhibitor: inhibitors of human mutant IDH1 R132H. O75874. IDH1-R132H enzyme, NADPH consumption, diaphorase/resazurin fluorescence. Potency, µM (highest dose often 76.6 µM), actives largely listed as inhibitors. hit rate 0.093% among 390,000. AID 602179; note: nearly all actives have a fitted effect of over 65% in size
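IDH1-R132H (0.5 ug/mL dispensed) in pH 7.5 Tris buffer was preincubated 30 min with compound, then given a substrate mix of 0.016 mM NADPH and 2 mM alpha-KG for 80 min at room temperature; remaining NADPH was read by diaphorase/resazurin fluorescence.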
A number is an active result; [ ] = remark or other dose. Hits are enriched below; roughly 5.2% of the tested compounds scored in any of these assays. Calls come from the whole dose curve; as a rule, active = well fitted curve in the direction sought with a large enough effect; inconclusive = small, poorly fitted or top-dose-only effect, or another doubt; inactive = no such curve, though single readings can be large; an effect the other way counts as inactive or inconclusive.

Screening O=C1NC(=O)N(Cc2ccco2)C(=O)/C1=C/c1ccc(-c2cccc([N+](=O)[O-])c2)o1 returned rTrxR1 inhibitor 40µM, TrxR1 substrate inactive, VDR inh 14µM, Sfp PPTase inh 20µM, PLK1 PBD inh 0.42µM and mIDH1 inhibitor inactive.
COc1ccc(CN2C(=O)CC(=O)NC2=S)cc1 was read as rTrxR1 inhibitor inactive, TrxR1 substrate inactive, VDR inh inactive, Sfp PPTase inh inconclusive, PLK1 PBD inh inactive and mIDH1 inhibitor inactive.
For COC(=O)[C@@]1(Cc2ccccc2)[C@H]2c3cc(C(=O)N(C)C)[nH]c3C[C@H]2CN1C(=O)c1ccccc1 the results were Sfp PPTase inh inactive.
Screening O=Nc1c(-c2ccccc2)n(O)[n+]([O-])c1-c1ccccc1 returned PLK1 PBD inh inconclusive and mIDH1 inhibitor inactive.
COc1cc(OC)c(OC)cc1/C=C1\C(=O)NC(=O)N(Cc2ccccc2)C1=O was read as rTrxR1 inhibitor inconclusive, TrxR1 substrate inactive, VDR inh inactive, Sfp PPTase inh inactive, PLK1 PBD inh 2.7µM and mIDH1 inhibitor inactive.
For Nc1c(C(=O)NCCCc2ccccc2)c2nc3ccccc3nc2n1Cc1cccs1 the results were rTrxR1 inhibitor inactive, TrxR1 substrate inactive, VDR inh 79µM, Sfp PPTase inh inactive, PLK1 PBD inh inactive and mIDH1 inhibitor inactive.
For CCOC(=O)c1cc(CC)sc1/N=C/C1C(=O)NC(=S)NC1=O the results were rTrxR1 inhibitor 8.91µM, TrxR1 substrate inactive, VDR inh inactive, Sfp PPTase inh 17.8µM, PLK1 PBD inh inactive and mIDH1 inhibitor inactive.
Screening COc1ccc(/C=C2\C(=O)NC(=O)N(Cc3ccccc3)C2=O)c(OC)c1OC returned rTrxR1 inhibitor inconclusive, TrxR1 substrate inactive, VDR inh inconclusive, Sfp PPTase inh 35µM, PLK1 PBD inh 12µM and mIDH1 inhibitor inactive.
Screening O=C(N/N=C/c1c(O)n(Cc2ccco2)c(=O)[nH]c1=O)c1ccccc1 returned rTrxR1 inhibitor inactive, TrxR1 substrate inactive, VDR inh inactive, Sfp PPTase inh inconclusive, PLK1 PBD inh inactive and mIDH1 inhibitor inactive.
For COc1c(O)c2c(=O)cc(OC)c3c4c(OC)cc(=O)c5c(O)c(OC)c(C[C@@H](C)OC(=O)c6ccccc6)c(c(c1C[C@@H](C)OC(=O)Oc1ccc(O)cc1)c23)c54 the results were VDR inh 50µM and Sfp PPTase inh inactive.
For CCn1c(O)c(C=Nc2ccc(N3CCOCC3)c(Br)c2)c(=O)n(CC)c1=S the results were rTrxR1 inhibitor inactive, TrxR1 substrate inactive, VDR inh inactive, Sfp PPTase inh inactive, PLK1 PBD inh inactive and mIDH1 inhibitor inactive.
CCOC(=O)c1ccc(N2C(=O)CC(N3CC=C(c4ccc(F)cc4)CC3)C2=O)cc1 (stereo not given) was read as rTrxR1 inhibitor inconclusive, TrxR1 substrate inactive, VDR inh inactive, Sfp PPTase inh 31.6µM, PLK1 PBD inh inactive and mIDH1 inhibitor inactive.
`CCOc1cc(/C=C2\C(=O)NC(=O)N(C)C2=O)cc([N+](=O)[O-])c1O` gave rTrxR1 inhibitor inconclusive, TrxR1 substrate inactive, VDR inh inactive, Sfp PPTase inh 28µM, PLK1 PBD inh 7.5µM and mIDH1 inhibitor inactive.
`Cc1ccc(-n2nc(C)c3c2NC(=O)CSC3c2ccc3c(c2)OCO3)cc1` (stereo not given) gave rTrxR1 inhibitor inactive, TrxR1 substrate inactive, VDR inh inconclusive, Sfp PPTase inh 56µM, PLK1 PBD inh inconclusive and mIDH1 inhibitor inactive.
Screening C=CCN1CC[C@]23c4c5ccc(O)c4O[C@@H]2/C(=N/N=C2\CC[C@@]4(O)C6Cc7ccc(O)c8c7[C@@]4(CCN6CC=C)[C@@H]2O8)CC[C@@]3(O)C1C5 returned rTrxR1 inhibitor 20µM, TrxR1 substrate inactive and VDR inh inactive.
For CCOC(=O)c1c(NC(=O)c2c(N)n(CCCOC)c3nc4ccccc4nc23)sc2c1CCCC2 the results were rTrxR1 inhibitor inactive, TrxR1 substrate inactive, VDR inh inactive, Sfp PPTase inh 56µM, PLK1 PBD inh inactive and mIDH1 inhibitor inactive.
`CC(=O)OCC1=C(C(=O)O)N2C(=O)C(NC(=O)CCCC(N)C(=O)O)C2SC1` (stereo not given) gave VDR inh inconclusive and Sfp PPTase inh inactive.
For COCCN(C(=O)CCl)c1c(C)cccc1C the results were VDR inh inactive and Sfp PPTase inh inactive.
Screening CCCN1CC[C@@H]2c3cc(O)ccc3CC[C@@H]21 returned rTrxR1 inhibitor inactive, TrxR1 substrate inactive, VDR inh inactive, Sfp PPTase inh inactive, PLK1 PBD inh inactive and mIDH1 inhibitor inactive.
CCN(CC)c1ccc(/C=C2\C(=O)NC(=O)N(CC3CCCO3)C2=O)cc1 (stereo not given) was read as rTrxR1 inhibitor inconclusive, TrxR1 substrate inactive, VDR inh inactive, Sfp PPTase inh inactive, PLK1 PBD inh inconclusive and mIDH1 inhibitor inactive.
CCN(CC)c1ccc(CC2C(=O)N(C)C(=O)N(C)C2=O)cc1 was read as rTrxR1 inhibitor 31.6µM, TrxR1 substrate inactive, VDR inh inactive, Sfp PPTase inh inconclusive, PLK1 PBD inh inconclusive and mIDH1 inhibitor inactive.
O=C(c1ccc(CS(=O)(=O)c2ccc(Br)cc2)o1)N1CCC2(CC1)OCCO2 was read as rTrxR1 inhibitor inactive, TrxR1 substrate inactive, VDR inh inactive, Sfp PPTase inh inactive, PLK1 PBD inh inactive and mIDH1 inhibitor inactive.
CN1C(=O)C(=Cc2ccc(N3CCCCC3)o2)C(=O)N(C)C1=S was read as rTrxR1 inhibitor inactive, TrxR1 substrate inactive, VDR inh inactive, Sfp PPTase inh 56µM, PLK1 PBD inh inactive and mIDH1 inhibitor inactive.
Screening CCC(=O)CCCCC[C@@H]1NC(=O)[C@H]2CCCCN2C(=O)[C@H]([C@@H](C)CC)NC(=O)[C@H](Cc2cn(OC)c3ccccc23)NC1=O returned VDR inh inconclusive and Sfp PPTase inh inactive.
Screening CC1(C)C(O)CC(=O)[C@]2(C)C1CC(=O)[C@]1(C)C2CC[C@@]2(C)C(c3ccoc3)OC(=O)C3O[C@@]321 (stereo not given in full) returned VDR inh inactive and Sfp PPTase inh inactive.
Screening CN[C@@H]1C[C@@]2(C)O[C@@H]([C@@H]1OC)n1c3ccccc3c3c4c(c5c6ccccc6n2c5c31)C(=O)NC4 returned VDR inh inactive and Sfp PPTase inh inactive.
COc1ccc(/C=C2/C(=O)N(Cc3ccco3)C(=O)N(C(C)C)C2=O)cc1 was read as rTrxR1 inhibitor inconclusive, TrxR1 substrate inactive, VDR inh inconclusive, Sfp PPTase inh inactive, PLK1 PBD inh 3.4µM and mIDH1 inhibitor inactive.
For ClCCN(CCCl)c1ccc(/C=C/c2ccnc3ccccc23)cc1 the results were rTrxR1 inhibitor inactive and TrxR1 substrate inactive.
`CCN(CC)c1ccc(N=Cc2c(O)[nH]c(=O)[nH]c2=O)cc1` gave rTrxR1 inhibitor inactive[2.29 µM], TrxR1 substrate inactive, VDR inh 79µM, Sfp PPTase inh inactive, PLK1 PBD inh inactive and mIDH1 inhibitor inactive.
`CN1C(=O)C(=Cc2ccccc2OCc2ccccc2Cl)C(=O)N(C)C1=O` gave rTrxR1 inhibitor inconclusive, TrxR1 substrate inactive, VDR inh inconclusive, Sfp PPTase inh 50.1µM, PLK1 PBD inh 2.99µM and mIDH1 inhibitor inactive.

High-throughput results from PubChem.
